HP1b binding inh – blocks HP1-beta chromodomain binding to methylated histone tails; Potency, µM (doses to about 114 µM), usual class: inhibitors; 390,000 tested, 0.56% active; AlphaScreen HP1-beta / biotin-H3K9me3 peptide binding; also: nearly all actives have a fitted effect of over 70% in size
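AlphaScreen: HP1-beta (50 nM) preformed 30 min with biotin-H3(1-18)K9me3 peptide (50 nM) in PBS pH 7.4, 0.01% Tween-20. Compound added for 30 min at RT, then streptavidin donor/nickel chelate acceptor beads (10 ug/mL) for 30 min.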
Sfp inh – blocks B. subtilis Sfp PPTase activity. 310,000 tested, 3.5% active. Q9F4F7. Biochemical Sfp PPTase activity, qHTS. Potency, µM, usual class: inhibitors;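 also: the enzyme is Sfp with the accession as filed and its product quenches rhodamine fluorescence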
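After 15 min at room temperature with compound, 15 nM Sfp received 5 uM rhodamine-CoA plus 12.5 uM BHQ-2-ybbR (50 mM Hepes pH 7.6, 10 mM MgCl2). Rate came from the fluorescence difference over 30 min, ex 525/em 598 nm.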
BAZ2B inh – BAZ2B (human) inhibition; 360,000 tested, 4.4% active; AlphaScreen BAZ2B-H3K14Ac peptide displacement; Potency, µM (highest dose often 114 µM), actives largely listed as inhibitors; also: nearly all actives have a fitted effect of over 60% in size
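Inhibition is scored as reduced AlphaScreen emission. The BAZ2B/b-H3(5-23)K14Ac complex (50 nM each) in PBS pH 7.4, 0.01% Tween-20 meets compound (up to 110 uM) for 30 min at RT before bead addition.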
G9a inh – inhibitors of human histone lysine methyltransferase G9a. Q96KQ7. G9a H3K9 monomethylation, AlphaScreen, 2 h. Potency, µM (titrated, usually from 102 µM), actives largely listed as inhibitors. 350,000 tested, 8.8% active; also: nearly all actives have a fitted effect of over 75% in size
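Readings reflect AlphaScreen signal from monomethyl-H3K9 antibody detection. HMT at 20 nM; substrate b-H3K9 500 nM; cofactor SAM 20 uM; 2 h RT reaction; compounds tested as titrations in qHTS with 15 min preincubation.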
JMJD2A Tudor inh – blocks the human JMJD2A Tudor domain; O75164; AlphaScreen JMJD2A-Tudor / H3K4me3 peptide binding; Potency, µM (series often up to 114 µM), usual class: inhibitors; 390,000 tested, 4.4% active; AID 504339; also: nearly all actives have a fitted effect of over 50% in size
L3MBTL1 block – inhibitors of human L3MBTL1 | Q9Y468 | AlphaScreen L3MBTL1–H3K9me1 peptide binding | Potency, µM (doses to about 57.1 µM), most hits filed as inhibitors | 230,000 tested, 0.66% active | AID 485360; also: nearly all actives have a fitted effect of over 60% in size
Target sequence (Q9Y468 whole entry, looked up): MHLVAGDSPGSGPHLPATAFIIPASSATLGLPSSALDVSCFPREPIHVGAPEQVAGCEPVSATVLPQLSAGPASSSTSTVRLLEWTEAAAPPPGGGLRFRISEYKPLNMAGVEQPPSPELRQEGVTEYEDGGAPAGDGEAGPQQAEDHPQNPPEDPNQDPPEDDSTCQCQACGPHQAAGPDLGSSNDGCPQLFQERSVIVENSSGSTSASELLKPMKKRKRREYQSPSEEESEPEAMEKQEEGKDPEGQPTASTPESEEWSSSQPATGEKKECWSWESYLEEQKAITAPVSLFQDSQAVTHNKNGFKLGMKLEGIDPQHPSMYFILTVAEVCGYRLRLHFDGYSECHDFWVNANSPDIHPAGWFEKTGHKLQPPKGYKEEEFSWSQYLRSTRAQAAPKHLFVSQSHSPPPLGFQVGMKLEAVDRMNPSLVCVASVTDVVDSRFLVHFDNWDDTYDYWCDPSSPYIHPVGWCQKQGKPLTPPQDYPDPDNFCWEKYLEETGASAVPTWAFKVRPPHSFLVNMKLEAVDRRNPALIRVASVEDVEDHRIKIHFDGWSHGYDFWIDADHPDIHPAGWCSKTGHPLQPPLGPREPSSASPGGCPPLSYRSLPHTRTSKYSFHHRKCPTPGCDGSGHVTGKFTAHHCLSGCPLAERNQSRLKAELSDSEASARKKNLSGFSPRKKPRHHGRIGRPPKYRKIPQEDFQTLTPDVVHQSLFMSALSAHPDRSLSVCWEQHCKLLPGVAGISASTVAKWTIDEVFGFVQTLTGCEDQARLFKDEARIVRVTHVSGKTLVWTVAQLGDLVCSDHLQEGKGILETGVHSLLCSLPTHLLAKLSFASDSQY
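L3MBTL1 50 nM + b-AHA-H3(1-15)K9me1 75 nM, 30 min RT; compound added, 30 min RT; streptavidin donor/Ni-chelate acceptor beads 10 ug/mL each final, 30 min RT dark; AlphaScreen read.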
Of the large screens only hits and unclear results are named; the others gave an inactive call. Compounds with a hit are over-represented: about 12% of the library has one in this group of screens. Calls follow the shape of the dose curve; as a rule, active = well fitted curve in the direction sought with a large enough effect; inconclusive = small, poorly fitted or top-dose-only effect, or another doubt; inactive = no such curve, though single readings can be large; an effect the other way counts as inactive or inconclusive.

CN(C)C(=O)c1ccc(-c2ccc3ncnc(N4CCC(C(=O)O)CC4)c3c2)cc1	none (no result: HP1b binding inh, BAZ2B inh, JMJD2A Tudor inh, L3MBTL1 block)
O=C(c1ccncc1)N(Cc1ccccc1)Cc1nc2ccccc2c(=O)[nH]1	none (no result: L3MBTL1 block)
CCCCN(C(=O)c1cccc(S(=O)(=O)N(C)c2ccc(C)cc2)c1)c1c(N)n(CCCC)c(=O)[nH]c1=O	G9a inh inconclusive (no result: Sfp inh)
O=C(O)CCc1ccc(S(=O)(=O)Nc2cc(C(F)(F)F)ccc2N2CCCC2)cc1	BAZ2B inh 79.4µM, G9a inh 28.2µM, JMJD2A Tudor inh inconclusive, L3MBTL1 block inconclusive (no result: Sfp inh)
COc1ccc(CCN(C)C(=O)c2cncc(Br)c2)cc1OC	none (no result: L3MBTL1 block)
CC(C)C[C@@H]1NC(=O)[C@H](Cc2ccc(O)cc2)NC(=O)c2cc([N+](=O)[O-])cc(I)c2NCCC[C@@H](C(N)=O)NC1=O	BAZ2B inh inconclusive, G9a inh 71µM
COCCn1c(=S)[nH]c2cc(C(=O)N3CCc4ccccc4C3)ccc2c1=O	JMJD2A Tudor inh 32µM (no result: L3MBTL1 block)
Cc1cc(C)n(-c2ccc(C(=O)OC(C)C(=O)Nc3ccc(C(N)=O)cc3)cc2)n1 (stereo not given)	G9a inh 79µM (no result: Sfp inh)
O=C(c1ccc(CSc2nc3ccncc3n2Cc2cccc(F)c2)cc1)N1CCCCC1	none (no result: Sfp inh, L3MBTL1 block)
CCOC(=O)C1=C(C)N=c2s/c(=C/c3ccccc3)c(=O)n2C1c1ccc(OC)c(OC)c1 (stereo not given)	none
CCOC(=O)C1=C(C)N(c2ccc(OC)cc2)C(=O)/C1=C\c1cccs1	BAZ2B inh inconclusive, L3MBTL1 block inconclusive
Brc1ccc(-c2nc3ncccn3c2Nc2ccc3c(c2)OCCO3)o1	BAZ2B inh 50.1µM, G9a inh inconclusive, JMJD2A Tudor inh inconclusive (no result: L3MBTL1 block)
Cn1cnnc1SCC(=O)c1cc2ccccc2o1	G9a inh inconclusive
CCOC(=O)C1=C(CSc2nc(CC)c(C)cc2C#N)OC(N)=C(C#N)C1c1ccc(OC)cc1 (stereo not given)	Sfp inh 7.9µM, G9a inh 4.5µM, JMJD2A Tudor inh 32µM
CN(C)c1ccc(N=Nc2ccccc2C(=O)OCC(=O)N(C)c2ccccc2)cc1	HP1b binding inh inconclusive, Sfp inh inconclusive, BAZ2B inh 10µM, G9a inh 8.9µM, JMJD2A Tudor inh 13µM, L3MBTL1 block inconclusive
CC(=O)c1c(C)[nH]c(C(=O)OCC(=O)Nc2cccc(S(=O)(=O)N3CCCC3)c2)c1C	BAZ2B inh 56.2µM
O=C(c1cc2c(s1)-c1ccccc1OC2)N1CCN(c2ccc(F)cc2)CC1	none (no result: Sfp inh, L3MBTL1 block)
Cc1ccccc1-c1nc(C#N)c(N2CCCCC2)o1	HP1b binding inh 44.7µM, BAZ2B inh 22.4µM, G9a inh 35.5µM, JMJD2A Tudor inh inconclusive (no result: L3MBTL1 block)
O=C(CNS(=O)(=O)c1ccccc1)OCC(=O)c1ccc([N+](=O)[O-])cc1	Sfp inh 79.4µM, G9a inh 7.08µM, JMJD2A Tudor inh inconclusive
CCN1CCN(CCCOc2ccc(Cl)cc2Br)CC1	HP1b binding inh inconclusive, Sfp inh 10µM, BAZ2B inh 20µM, JMJD2A Tudor inh 22.4µM (no result: G9a inh)
O=c1oc2ccc3ccccc3c2cc1-c1nnc(Nc2ccc(F)cc2)s1	none (no result: Sfp inh, L3MBTL1 block)
O=[N+]([O-])c1ccc(CN2CCOCCOCCN(Cc3ccc([N+](=O)[O-])cc3)CCOCC2)cc1	Sfp inh inconclusive, BAZ2B inh inconclusive, G9a inh inconclusive, JMJD2A Tudor inh inconclusive
Cc1ccc(-c2c(CN3CCN(c4cccc(C)c4C)CC3)csc2C)cc1	G9a inh inconclusive (no result: Sfp inh, L3MBTL1 block)
c1ccc(CNc2cc(-c3ccoc3)ncn2)cc1	Sfp inh 31.6µM (no result: HP1b binding inh, BAZ2B inh, JMJD2A Tudor inh, L3MBTL1 block)
Nc1nc(SCC(=O)c2ccc(Oc3ccccc3)cc2)n[nH]1	HP1b binding inh inconclusive, Sfp inh 50µM, G9a inh inconclusive, JMJD2A Tudor inh 35µM
COc1cc(/C=N/O)ccc1OCc1ccc(Cl)cc1	none (no result: HP1b binding inh, G9a inh, JMJD2A Tudor inh)
COc1ccccc1NCC(=O)N/N=C(\C)c1cccs1	HP1b binding inh inconclusive, BAZ2B inh inconclusive, JMJD2A Tudor inh 35µM (no result: L3MBTL1 block)
CN1c2ccsc2C(O)=C(C(=S)Nc2ccc(F)c(Cl)c2)S1(=O)=O	Sfp inh 50µM, BAZ2B inh inconclusive, G9a inh 18µM (no result: L3MBTL1 block)
COc1ccc(OC)c(CCNC(=O)c2ccc3c(=O)[nH]c4c(C(=O)NC(C)C)sc(=S)n4c3c2)c1	HP1b binding inh inconclusive, Sfp inh inconclusive, BAZ2B inh 39.8µM, JMJD2A Tudor inh 56.2µM (no result: G9a inh, L3MBTL1 block)
COc1ccccc1CNc1nc(-c2ccco2)nn1S(=O)(=O)c1ccc2ccccc2c1	BAZ2B inh inconclusive, G9a inh inconclusive (no result: Sfp inh, L3MBTL1 block)
CC[C@]12c3[nH]c4ccc(Cl)cc4c3CCN1C(=O)[C@@H](CC(=O)NCCC1=CCCCC1)C[C@@H]2C(=O)N1CCN(C(=O)c2ccco2)CC1	none (no result: Sfp inh, BAZ2B inh, G9a inh)
COc1cccc(-c2cc(C(=O)Nc3nc4ccccc4s3)c3ccccc3n2)c1	Sfp inh 39.8µM
N#C/C(=C/c1ccco1)c1nc2ccccc2s1	G9a inh inconclusive
COc1ccc(NC(=O)C(c2cc3c(cc2[N+](=O)[O-])OCO3)N(C)Cc2ccccc2)cc1 (stereo not given)	HP1b binding inh inconclusive, BAZ2B inh inconclusive, G9a inh 79.4µM, JMJD2A Tudor inh inconclusive
Cc1ccc2nc(NC(=O)c3cc(-c4ccco4)nc4ccccc34)sc2c1	G9a inh inconclusive
CCOc1ccc(CCNC(=O)c2ccc(CS(=O)(=O)Cc3ccccc3Cl)o2)cc1OCC	BAZ2B inh inconclusive (no result: Sfp inh, L3MBTL1 block)
Cc1ccccc1N=Nc1c(O)n(C)c2ccccc12	G9a inh 7.9µM (no result: L3MBTL1 block)

Source: PubChem (National Center for Advancing Translational Sciences (NCATS))
